Data: PubChem BioAssay AID1030 (National Center for Advancing Translational Sciences (NCATS), 2008)
The whole screen tested about 220,000 compounds, of which about 16,000 (7.3%) were called active. Where a call stands in place of a potency, no number is given. Another 25% or so got no clear call; they are omitted. The call rests on the fitted dose curve; in most records, active means well fitted inhibition curve with a large enough effect (not every such curve was filed as active); inconclusive means small, poorly fitted or top-dose-only effect, or another doubt; inactive means no such curve, though single readings can be large or run the other way. For the sample, actives were picked, then their nearest neighbours and some compounds at random.

Biological target: Aldehyde dehydrogenase 1A1 (Homo sapiens) (UniProt P00352)
Assay: qHTS Assay for Inhibitors of Aldehyde Dehydrogenase 1 (ALDH1A1)
Conditions: Purified ALDH1A1, NADH fluorescence, propionaldehyde substrate; series mostly up to 75.3 µM
Potency means the concentration at half of the fitted maximal effect.

Sequence of Aldehyde dehydrogenase 1A1 (Homo sapiens) (P00352 whole entry, looked up): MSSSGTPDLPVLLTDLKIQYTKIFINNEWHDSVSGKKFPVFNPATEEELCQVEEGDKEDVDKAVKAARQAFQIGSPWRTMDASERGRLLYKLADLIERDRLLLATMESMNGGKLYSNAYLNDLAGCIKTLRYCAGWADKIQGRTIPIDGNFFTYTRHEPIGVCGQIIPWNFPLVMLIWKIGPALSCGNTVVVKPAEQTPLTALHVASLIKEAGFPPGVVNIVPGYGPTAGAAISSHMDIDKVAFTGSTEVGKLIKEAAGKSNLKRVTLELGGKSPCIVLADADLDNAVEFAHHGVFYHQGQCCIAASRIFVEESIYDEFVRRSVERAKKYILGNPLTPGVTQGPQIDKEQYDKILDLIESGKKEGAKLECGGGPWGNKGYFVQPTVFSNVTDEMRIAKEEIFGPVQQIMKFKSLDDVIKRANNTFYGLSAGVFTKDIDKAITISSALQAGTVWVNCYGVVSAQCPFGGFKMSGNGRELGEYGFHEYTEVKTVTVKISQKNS

**Q.** O=C(NNC(=S)NCc1ccccc1)c1ccc(OC(F)F)cc1 was tested. Which Potency did it give?
**A.** inactive

**Q.** CCOc1ccc(N(CC(=O)OC)S(=O)(=O)c2c(C)noc2C)cc1 was tested. Which Potency did it give?
**A.** inactive

**Q.** With CCOC(=O)/C(=N\Nc1ccccc1[N+](=O)[O-])c1csc(Nc2ccccc2)n1 as the compound, how does the Potency read?
**A.** inactive

**Q.** With Cc1cccc(C)c1NC(=O)Nc1ccccc1-n1ccnc1 as the compound, how does the Potency read?
**A.** inactive

**Q.** Nc1ccccc1N was tested. Which Potency did it give?
**A.** inactive

**Q.** Which Potency does the source give for COc1cc2sc(C)nc2cc1C here?
**A.** inactive

**Q.** For Cc1cccc(C)c1NC(=O)CSc1ccc([N+](=O)[O-])cn1, which Potency is on record?
**A.** inactive

**Q.** Which Potency does the source give for Cc1nc(NC(=O)c2cccc(Cl)c2)sc1-c1csc(Nc2cccc(Cl)c2)n1 here?
**A.** inactive

**Q.** For C(=N\N1CCN(c2ccccn2)CC1)/C1=C(N2CCOCC2)C(=C/c2ccccc2)/CC1, which Potency is on record?
**A.** 8.91 µM (active)

**Q.** With CCOC(=O)CSc1ccccn1 as the compound, how does the Potency read?
**A.** inactive

**Q.** For C=CCn1c(COc2ccccc2F)nnc1SCC(=O)N1CC(=O)Nc2ccccc21, which Potency is on record?
**A.** inactive

**Q.** Which Potency does the source give for CN(Cc1ccccc1)C(=O)CCc1ccccc1 here?
**A.** inactive

**Q.** With O=C(N/N=C\c1cc(Br)c(Br)o1)C1COc2ccccc2O1 (stereo not drawn) as the compound, how does the Potency read?
**A.** 17.8 µM (active)

**Q.** With CC(C)(C)c1cnnn1-c1ccc([N+](=O)[O-])cc1 as the compound, how does the Potency read?
**A.** inactive

**Q.** How did the Potency turn out when N#Cc1c(/N=C/N2CCCC2)oc(-c2ccccc2)c1-c1ccccc1 was run?
**A.** 7.94 µM (active)

**Q.** For NC(=O)c1ccc(N2CCOCC2)nc1, which Potency is on record?
**A.** inactive

**Q.** How did the Potency turn out when COC(=O)c1ccc(CN2CCC(CO)(Cc3ccc(OC)cc3)CC2)cc1 was run?
**A.** inactive

**Q.** How did the Potency turn out when C=CCC1(CC=C)CCCN1C(=O)CC1C(=O)NCCN1Cc1ccccc1OC (stereo not drawn) was run?
**A.** inactive

**Q.** For COc1ccc(Cl)cc1NC(=O)NC(C)C(C)(C)C (stereo not drawn), which Potency is on record?
**A.** inactive

**Q.** Which Potency does the source give for Cc1cccc(NC(=S)N2CCCC(c3nc4ccccc4[nH]3)C2)c1 (stereo not drawn) here?
**A.** inactive

**Q.** How did the Potency turn out when CCOC(=O)CN1C(=O)N[C@@H](c2ccc(Br)cc2)C(C(C)=O)=C1C was run?
**A.** inactive

**Q.** Which Potency does the source give for O=C(COC(=O)CCc1nc2ccccc2c(=O)[nH]1)Nc1ccc(N2CCOCC2)cc1 here?
**A.** inactive

**Q.** Which Potency does the source give for CCOC(=O)c1cnc2[nH]c3ccccc3n2c1=O here?
**A.** inactive

**Q.** For CCOC(=O)N1CCN(Cc2nc(N)nc(Nc3ccc(C)cc3)n2)CC1, which Potency is on record?
**A.** inactive

**Q.** For CS(=O)(=O)c1ccc2nnn(OCC(=O)Nc3cccc(C#N)c3)c2c1, which Potency is on record?
**A.** 10 µM (active)

**Q.** CCn1c(COc2ccc(OC)cc2)nnc1SCC(=O)Nc1cc(OC)ccc1OC was tested. Which Potency did it give?
**A.** inactive

**Q.** COC(=O)/C(=C1\Oc2ccc(C(C)(C)C)cc2S1)C(F)(F)F was tested. Which Potency did it give?
**A.** inactive

**Q.** With CCC(C)NC(=O)Cn1nc(C(F)(F)F)c2c1CCC2 (stereo not drawn) as the compound, how does the Potency read?
**A.** inactive

**Q.** For COc1ccc(-c2[nH]nc3c2C(c2ccncc2)C(C#N)=C(N)O3)cc1 (stereo not drawn), which Potency is on record?
**A.** inactive

**Q.** Nc1c(C(=O)O)cnn1-c1ccccc1 was tested. Which Potency did it give?
**A.** inactive

**Q.** For CCN(CC)C(=O)CS(=O)CC(=O)Nc1cc(OCCOC)c(Cl)cc1Cl (stereo not drawn), which Potency is on record?
**A.** inactive

**Q.** How did the Potency turn out when CCC(C)NCC(=O)Nc1ccc([N+](=O)[O-])cc1C(=O)Nc1ccccc1F (stereo not drawn) was run?
**A.** inactive

**Q.** Which Potency does the source give for CCOC(=O)c1c(C)[nH]c(C(=O)COc2ccc3c(c2)OCO3)c1C here?
**A.** inactive

**Q.** For CCOc1c(OC)cc(C2C(C#N)=C(N)Oc3n[nH]c(-c4ccncc4)c32)cc1OC (stereo not drawn), which Potency is on record?
**A.** inactive

**Q.** How did the Potency turn out when O=C(COc1ccc(/C=N/NS(=O)(=O)c2ccccc2)cc1)NCCc1ccccc1 was run?
**A.** 12.6 µM (active)

**Q.** For Cc1cccc(C)c1OCC(O)CN1CCCCC1 (stereo not drawn), which Potency is on record?
**A.** inactive

**Q.** How did the Potency turn out when Cc1c(C=O)n(C)n(-c2ccccc2)c1=O was run?
**A.** inactive

**Q.** How did the Potency turn out when CN(C)c1ccnc(Nc2ccc(F)cc2)c1C#N was run?
**A.** inactive

**Q.** Which Potency does the source give for CCOC(=O)C1(Cc2cccc(OC)c2)CCN(Cc2csc(C(C)=O)c2)CC1 here?
**A.** inactive

**Q.** With CCOC(=O)c1ccc(N2C(=O)CC(N3CCC(C(=O)OCC)CC3)C2=O)cc1 (stereo not drawn) as the compound, how does the Potency read?
**A.** 12.6 µM (active)

**Q.** How did the Potency turn out when CCc1nc(C)cn1S(=O)(=O)c1cc(OC)c(C)cc1C was run?
**A.** inactive

**Q.** With CCOc1ccc(C(=O)NC(=S)Nc2ccc(N3CCOCC3)c(Cl)c2)cc1[N+](=O)[O-] as the compound, how does the Potency read?
**A.** 2.51 µM (active)

**Q.** With COc1ccc(CN2CCN(Cc3cn(C)nc3-c3ccccc3)CC2CCO)c(C)c1C (stereo not drawn) as the compound, how does the Potency read?
**A.** inactive

**Q.** Which Potency does the source give for c1ccc(COc2ccccc2CNCc2cccnc2)cc1 here?
**A.** 17.8 µM (active)

**Q.** O=C(CSc1nnc(-c2cccs2)n1-c1ccccc1)NCc1ccco1 was tested. Which Potency did it give?
**A.** inactive

**Q.** Which Potency does the source give for COC(=O)c1ccc(OCC(O)CN(CCO)CC(O)Cn2ccc3ccccc32)cc1 (stereo not drawn) here?
**A.** inactive

**Q.** Which Potency does the source give for CC(=O)Cc1nsc(NC(=O)c2csc3c2CCCC3)n1 here?
**A.** inactive

**Q.** CCOC(=O)c1sc(NC(=O)CSc2nc(C)cc(C(F)(F)F)n2)c(C#N)c1C was tested. Which Potency did it give?
**A.** 2.24 µM (active)

**Q.** C(=N/N1CCN(c2ccccc2)CC1)/c1cccs1 was tested. Which Potency did it give?
**A.** inactive

**Q.** With COC(=O)c1sccc1NC(=O)CCC1CCCC1 as the compound, how does the Potency read?
**A.** inactive

**Q.** NC(=O)C1CCN(C(=O)COc2cccc3cccnc23)CC1 was tested. Which Potency did it give?
**A.** inactive

**Q.** For C=C/C1=C/Cc2ccccc2[C@H](C[N+](=O)[O-])C(C(=O)OC)(C(=O)OC)C1, which Potency is on record?
**A.** inactive

**Q.** How did the Potency turn out when COc1ccc(-c2nc3c(c4c2C[C@H](c2ccccc2)OC4)CN(C(=O)c2cccnc2)CC3)c(C)c1 was run?
**A.** 0.355 µM (active)

**Q.** With CC(C)OC(=O)CN1CCN(c2ccc(Cl)cc2)CC1 as the compound, how does the Potency read?
**A.** inactive

**Q.** Which Potency does the source give for COc1ccc(C(=O)NC(=O)CSc2nnc(-c3ccco3)n2-c2ccccc2)cc1 here?
**A.** 31.6 µM (active)

**Q.** For COc1ccc(Nc2ncc(F)c(N3CCOCC3)n2)cc1, which Potency is on record?
**A.** inactive

**Q.** Which Potency does the source give for O=C(C1=C[C@H](C2CC2)C[C@H](OCc2ccc(CO)cc2)O1)N1CCN(Cc2ccccc2)CC1 here?
**A.** inactive

**Q.** For CCC1CCCCN1S(=O)(=O)Cc1ccccc1Cl (stereo not drawn), which Potency is on record?
**A.** inactive

**Q.** Which Potency does the source give for CC1CC(C)CN(C(=O)CSc2nnc(CSc3ncccn3)n2C)C1 (stereo not drawn) here?
**A.** inactive

**Q.** With CCN(CC)CCNc1nc(-c2ccc(OC(F)F)cc2)c(C)s1 as the compound, how does the Potency read?
**A.** inactive

**Q.** Which Potency does the source give for CC/C=C\C/C=C\C/C=C\C/C=C\C/C=C\C/C=C\CCC(=O)NCCc1ccc(O)c(O)c1 here?
**A.** inactive

**Q.** For Cc1ccc(S(=O)(=O)NC(=O)Nc2nc(-c3ccc(F)c(F)c3)cs2)cc1, which Potency is on record?
**A.** inactive

**Q.** With O=C(c1cccnc1)N(c1cc2sc(=O)oc2c2ccccc12)S(=O)(=O)c1ccccc1 as the compound, how does the Potency read?
**A.** 10 µM (active)

**Q.** C=CCn1c(=S)sc2c(=O)[nH]c(C)nc21 was tested. Which Potency did it give?
**A.** inactive

**Q.** With O=C(NCCNc1ccc([N+](=O)[O-])cc1)c1cccc2c(Br)cccc12 as the compound, how does the Potency read?
**A.** inactive

**Q.** Which Potency does the source give for Cc1onc(-c2c(Cl)cccc2Cl)c1C(=O)NNC(=O)c1c(-c2c(Cl)cccc2Cl)noc1C here?
**A.** inactive

**Q.** With Cn1nc(C(F)(F)F)cc1-c1ccc(/C=C(\C#N)C(=O)c2cccc(C(F)(F)F)c2)s1 as the compound, how does the Potency read?
**A.** inactive

**Q.** For O=C(/C=C/c1ccc(N2CCOCC2)cc1)c1ccccc1, which Potency is on record?
**A.** 31.6 µM (active)

**Q.** For O=C1COc2ccc(C(=O)COC(=O)C3CC(O)CN3S(=O)(=O)c3ccc(Cl)cc3)cc2N1 (stereo not drawn), which Potency is on record?
**A.** 5.01 µM (active)

**Q.** How did the Potency turn out when CCCCNC(=O)C(=O)c1ccccc1NC(C)=O was run?
**A.** inactive

**Q.** With Oc1ccc(CNc2ccccc2O)cc1 as the compound, how does the Potency read?
**A.** 3.98 µM (active)

**Q.** How did the Potency turn out when N#Cc1ccc(CSc2nnc3ccccn23)cc1 was run?
**A.** inactive

**Q.** CSc1ccc(S(=O)(=O)NCc2ccc(Cl)cc2)cc1 was tested. Which Potency did it give?
**A.** 22.4 µM (active)
